Vaccinia Venus: vaccinia inhibition (Venus reporter); Vaccinia virus Venus reporter expression, fluorescence; Potency, µM (series often up to 36.5 µM), for the others: at the highest dose activity change, negative = inhibition, usual class: inhibitors; 0.46% of 330,000 active; AID 720580; calls by dose curve; tested in A549 cells; further: potency means the concentration at half of the fitted maximal effect; on the % scale 0 is the no-effect control and ±100 the full control effect; nearly all actives have a fitted effect of over 30% in size
Vaccinia mCherry: vaccinia inhibition (mCherry reporter); 0.63% of 310,000 active; AID 720579; Potency, µM (titrated, usually from 36.5 µM), inactives show top-dose activity change, negative = inhibition, actives largely listed as inhibitors; Vaccinia virus mCherry reporter infection, fluorescence; calls by dose curve; tested in A549 cells; further: potency means the concentration at half of the fitted maximal effect; on the % scale 0 is the no-effect control and ±100 the full control effect; nearly all actives have a fitted effect of over 35% in size
Cycloheximide cs: counter-screen hit for Shiga toxin inhibitors, cycloheximide. max response, %. cell reporter, cycloheximide protein synthesis inhibition counterscreen. 12% of 300,000 active; in the data active means max response mostly above about 13%, no sharp cut-off; inactive means mostly below about 14%; further: read at 38.3 µM for the half of the compounds with a filed dose; 0% is about no effect
Lassa entry inh: inhibitors of Lassa virus binding or cell entry. Potency, µM (series often up to 37.9 µM), without a hit: at the top dose activity change, negative = inhibition, hits mostly inhibitors. 1.2% of 300,000 active. Lassa virus pseudotype entry inhibition, cell reporter; calls by dose curve; tested in HEK293 cells; further: potency means the concentration at half of the fitted maximal effect; on the % scale 0 is the no-effect control and ±100 the full control effect; nearly all actives have a fitted effect of over 50% in size
Shiga toxin inh: Shiga toxin inhibition | Vero cells, Shiga toxin protein synthesis inhibition reporter | inhibition, % at 38.7 µM | 9.2% of 290,000 active | AID 2315; in the data active means inhibition mostly above about 28%, no sharp cut-off; inactive means mostly below about 43%; further: 0% is about no effect
MARV entry inh: blocks Marburg virus binding to or entry into cells | AID 540276 | 1.8% of 300,000 active | Marburg virus pseudotyped entry inhibition, cell reporter | Potency, µM (doses to about 37.8 µM), for the others: top-dose activity change, negative = inhibition, usual class: inhibitors; calls by dose curve; tested in HEK293 cells; further: potency means the concentration at half of the fitted maximal effect; on the % scale 0 is the no-effect control and ±100 the full control effect
The depositor's hits bear a star; i = inactive; ? = inconclusive; nt = no result given; [ ] = another dose, or the depositor's remark. Shown is part of a subset that was picked to be rich in hits.

SMILES	Vaccinia Venus	Vaccinia mCherry	Cycloheximide cs	Lassa entry inh	Shiga toxin inh	MARV entry inh
CCn1c(COc2cccc(C)c2)nnc1SCC(=O)NC1CCCC1	-6%	-12%	-4	?	-3	-5%[46.1 µM]
O=C(CCC(=O)c1cccs1)NNC(=O)c1cccc(Cl)c1	0%	-3%	nt	16%	nt	-1%[46.1 µM]
Cc1cccc2nc(CSc3ccccc3N)cn12	-18%	-15%[1.46 µM]	nt	?	nt	-24%
CCc1ccccc1NC(=O)CNCC(=O)Nc1ccccc1CC	2%	-11%	-1	?	-14	0%[46.1 µM]
O=C(c1ccc(F)cc1)C(C(=O)N1CCCCC1)n1ccccc1=O (stereo unspecified)	-3%	i	1	3%[46.1 µM]	20	-8%[46.1 µM]
Cc1[nH]c(=S)c(C#N)c(C)c1CC(=O)c1ccc(Br)cc1	nt	nt	2	nt	-10	nt
O=C(NCc1ccc(F)cc1)c1cc2ccccn2n1	-1%	7%	24*	-1%	-40	12%
COc1cccc(C(=O)Nc2nc3ccccc3[nH]2)c1	-20%	-14%[1.46 µM]	27*	?	29	?
CCOc1ccc(-c2nc(-c3ccncc3)no2)cc1OCC	?	-5%	17*	1%	40*	8%
Cc1ccc(OCCn2cnc3ccccc3c2=O)c([N+](=O)[O-])c1	-3%	-10%	50*	?	52*	2%
O=C(O)c1cc(N/N=C/c2c(O)ccc3ccccc23)ccc1Cl	-13%	-3%	63*	?	160*	17%[46.1 µM]
CCC(C)c1ccc(NC(=O)N2CCOCC2)cc1 (stereo unspecified)	-25%	-4%	41*	-10%	68*	1%
O=C(c1ccccc1)c1nc2c(n1O)CCCCC2	-4%	i	32*	20%[46.1 µM]	44*	-1%[46.1 µM]
CCOc1ccc(C(=O)Nc2cc(NC(=O)c3ccc(OCC)c(Cl)c3)cc(C(=O)O)c2)cc1Cl	-2%	-11%	-3	-5%[46.1 µM]	-3	9%[46.1 µM]
CSCC(=O)Nc1ccc(F)c(Cl)c1	-12%	i	-1	0%	23	-21%
CCc1nn(Cc2ccc(Cl)cc2)c(=O)c2cc3cc(C)ccc3n12	0%	-6%	nt	10%[46.1 µM]	nt	?
COc1cccc(C(=O)Nc2ccccc2-c2nc(-c3ccc(C)cc3)no2)c1	-11%	-21%	nt	9%[46.1 µM]	nt	3%[46.1 µM]
Cc1cc(F)ccc1S(=O)(=O)Nc1ccccc1C(=O)NC1CCN(Cc2ccccc2)CC1	10µM*	?	nt	?	nt	?
Fc1ccc(Cn2c(SCc3ccc(F)c(F)c3)nnc2C(F)(F)F)cc1	nt	nt	14*	0%	45*	-10%
Cc1oc(C(C)(C)C)cc1C(=O)N1CCN(c2ncccc2C(F)(F)F)CC1	?	-9%	0	-23%	-5	-2%
Cc1cc(NC(=O)Nc2nnc(N(C)Cc3ccccc3)s2)ccc1Br	-11%	-10%	nt	-16%[46.1 µM]	nt	?
Cc1ccc(S(=O)(=O)N2CCN(c3nc(-c4ncco4)nc4ccccc34)CC2)cc1	-15%	-18%	nt	nt	nt	nt
OC1(c2ccccn2)COc2ccccc2O1 (stereo unspecified)	-5%	-8%	24*	26%	32	11%[46.1 µM]
CCOC(=O)c1c(NC(=O)COc2cc(C)ccc2C(C)C)sc2c1CCCC2	2%	-2%	nt	-25%[46.1 µM]	nt	nt
C1CCN2CC3CC(CN4CCCC[C@@H]34)[C@H]2C1	-5%	i	nt	nt	nt	nt
SMILES	Vaccinia Venus	Vaccinia mCherry	Cycloheximide cs	Lassa entry inh	Shiga toxin inh	MARV entry inh
O=C1NC(=O)[C@]2(Cc3ccccc3N3CCN(c4ccccc4)CC32)C(=O)N1Cc1ccccc1 (stereo partly specified)	nt	nt	30*	18%	54*	6%
N#C/C(C(=O)N1CCCCC1)=C1/N=C(N)c2ccccc21	-19%	-18%	16*	?	37	?
CCN(Cc1ccccc1)S(=O)(=O)c1c[nH]c(C(=O)OC)c1	-6%	-16%	-3	nt	-2	nt
O=C(c1ccc([N+](=O)[O-])cc1[N+](=O)[O-])N1CCc2ccccc21	?	2.2µM*	-3	0%[46.1 µM]	-10	0%[46.1 µM]
Cc1ccc(C(=O)N2CC(C)SC2=Nc2cccc(S(=O)(=O)N(C)C)c2)cc1 (stereo unspecified)	?	?	-6	3.2µM*	-11	-12%
CCc1ccc2[nH]c(C(=O)Nc3ccc(C)c(F)c3)cc2c1	-20%	-9%	17*	0%[46.1 µM]	39*	-6%[46.1 µM]
O=C(NCC1CCCO1)c1ccc(Br)s1 (stereo unspecified)	nt	nt	8	nt	39	nt
Cc1ncc(CO)c(/C=N/N=C/c2ccccc2O)c1O	-10%	i	16*	?	34	28%
Cc1ccc(NC(=O)c2cccc(NC(=O)/C=C/c3ccco3)c2)cc1C	-25%	i	57*	-5%	137*	?
CCOc1ccc(-c2nc3c(c(SCC(=O)N4CCCCC4)n2)Cc2cc(C)ccc2O3)cc1	-14%	-15%	nt	-5%[46.1 µM]	nt	6%[46.1 µM]
CC(=NNc1ccc2ccccc2n1)c1ccccc1O	-20%	-14%	nt	3.2µM*	nt	?
NC(=O)c1cccnc1Nc1ccccc1Cl	3%	-14%	30*	3%	56*	15%
O=C(Cc1ccc(Cl)cc1)NCC(=O)N1CCCCC1	-7%	3%	12	?	-7	-4%[46.1 µM]
COc1ccccc1NC(=O)Nc1cccc(NC(C)=O)c1	-9%	-9%	1	-9%[46.1 µM]	1	?
O=C(CCCCC(=O)NCc1cccs1)NCc1cccs1	nt	nt	-1	18%	-1	-2%
Cc1nc2ccccc2nc(C)c1=NO	nt	nt	51*	25%	114*	-12%
COc1cccc(NC(=S)NN=C2CCCCCC2)c1	-5%	0%	26*	-29%	53*	-5%[46.1 µM]
CC(C)c1ccc(C(=O)Nc2cccnc2)cc1	-22%	-12%	36*	?	nt	4µM*
COc1ccc(C(=O)NCCCCCCNC(=O)c2ccc(OC)cc2)cc1	-1%	-10%	16*	?	41	-1%
COC(=O)[C@@H](NC(=O)N1CCN(C(=O)C2COc3ccccc3O2)CC1)C(C)C (stereo partly specified)	-5%	-11%	11	14%[46.1 µM]	11	?
COc1cccc(NC(=O)c2csc3c2CCCC3)c1	-7%	i	40*	-8%	104*	?
O=C(Nc1ccc(Cl)cc1)N1CCc2ccccc2C1	-7%	-3%	-2	16%	-13	?
Cc1c(-c2nc(N)nc(Nc3ccccc3)n2)oc2ccccc12	?	?	39*	?	77*	?
CCc1ccc(NC(=O)c2ccc(F)c(S(=O)(=O)NCC3COc4ccccc4O3)c2)cc1 (stereo unspecified)	?	-22%	-1	16µM*	-6	12µM*
C=CCC(CC(O)COCCC)C(=O)NNC(=S)Nc1ccccc1 (stereo unspecified)	8%	-16%	36*	29%[46.1 µM]	71*	?
CCc1nc(OCCN(CC)CC)c2oc3ccccc3c2n1	nt	nt	27*	2%	27	-12%
CS(=O)(=O)N1CCN(C(=O)C(Sc2ccccc2)c2ccccc2)CC1 (stereo unspecified)	nt	nt	-2	-5%	-17	4%
O=C(Nc1ccccc1)OCCN1CCN(Cc2ccccc2)CCC1=O	-3%	-28%	5	-10%	-11	33%
NC(=O)Cc1nc(-c2ccccc2)cs1	-5%	-9%	6	5%	-2	?
O=C(Nc1ccccc1C(=O)N/N=C/c1ccccc1)c1ccco1	-17%	-9%	27*	-20%	87*	?

Screening data from PubChem.
